FBW7 activator = human FBW7 E3 ligase activation, primary screen; Q969H0; AlphaScreen FBW7–phospho-cyclin E peptide binding, activator screen; normalized activity (activation), % at 26.1 µM; 650,000 tested, 0.13% active; in the data active = normalized activity above about 1.9%;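 also: purified mutant Fbw7 with reduced substrate affinity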
MITF primary = inhibitors of human MITF; 650,000 tested, 0.91% active; O75030; AlphaScreen MITF homodimerization, bead proximity signal; inhibition, % at 2.6 µM; in the data active = inhibition above about 50%;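 also: 0% = vehicle wells with protein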
TEAD-YAP inh = TEAD-YAP interaction inhibition; inhibition, % at 9.12 µM; HEK-TIYL cells, TEAD-Gal4/YAP UAS-luciferase luminescence; 640,000 tested, 1.4% active; AID 1259422; in the data active = inhibition above about 32%;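 also: 0% = median of test compound wells and 100% = reference inhibitor wells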
GPR151 activ = human GPR151 activation; PathHunter beta-arrestin GPR151 cells, luminescence; activation, % at 11.2 µM; 650,000 tested, 1% active; in the data active = activation above about 4.9%;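 also: 0% = median of compound wells and 100% = cells with positive control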
Target sequence (Q8TDV0 whole entry, looked up): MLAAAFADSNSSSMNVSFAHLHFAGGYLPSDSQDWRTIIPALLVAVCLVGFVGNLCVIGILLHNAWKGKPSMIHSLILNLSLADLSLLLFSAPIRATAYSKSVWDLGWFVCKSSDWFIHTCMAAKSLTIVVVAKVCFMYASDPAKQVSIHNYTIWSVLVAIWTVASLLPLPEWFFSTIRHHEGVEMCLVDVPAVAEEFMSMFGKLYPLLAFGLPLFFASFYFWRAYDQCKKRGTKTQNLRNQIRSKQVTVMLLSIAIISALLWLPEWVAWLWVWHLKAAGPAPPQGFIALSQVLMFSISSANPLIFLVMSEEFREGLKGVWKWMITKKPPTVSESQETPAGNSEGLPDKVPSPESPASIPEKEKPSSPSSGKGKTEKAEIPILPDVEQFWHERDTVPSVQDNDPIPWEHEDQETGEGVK
MITF inh conf = human MITF inhibition, confirmation. inhibition, % at 2.6 µM. shares compounds with MITF primary. AlphaScreen MITF homodimerization, biotin/His-MITF beads. 4,700 tested, 16% active. AID 1259372;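 active = inhibition above a cutoff derived from the DMSO control wells, cut at about 28% in these data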;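 also: 0% = MITF dimer wells with DMSO only; inhibitors lower the bead chemiluminescence by keeping MITF from dimerizing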
AS interf ctr = AlphaScreen optical interference, counter-screen; AID 1259376; 4,700 tested, 7.6% active; inhibition, % at 2.6 µM; shares compounds with MITF primary; LysRS AlphaScreen counterscreen, signal interference, triplicate;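 active = inhibition above a cutoff derived from the DMSO control wells, cut at about 30% in these data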
Starred values were filed as active, the others as inactive; . = not tested or not shown. Rows were chosen to be rich in hits. Some 3.4% of all compounds tested hit in one or more screens of this group.

SMILES | FBW7 activator | MITF primary | TEAD-YAP inh | GPR151 activ | MITF inh conf | AS interf ctr
O=c1[nH]c(=S)n(Cc2ccco2)c(O)c1C=NCc1cccs1 | 0.1 | 19.3 | -2.6 | 0.1 | . | .
Cc1cccc(CC(=O)N2CCN(Cc3nc4ccccc4[nH]3)CC2)c1 | -0.7 | 54.9* | 7.2 | 1.2 | 9.1 | 19.0
COc1cc(OC)c(CN2CCN(C)CC2)cc1Br | 0.0 | 62.4* | -0.2 | 0.6 | -2.9 | 11.5
CCN1CCN(Cc2cc(OC)c(OC)c(OC)c2)CC1 | 0.7 | 52.2* | 4.6 | -0.5 | 13.1 | -6.3
O=C(c1ccncc1)N1CCN(C2CC3CCC2C3)CC1 (configuration not stated) | -0.1 | 63.6* | -3.6 | 2.1 | 0.6 | 14.0
O=C(c1ccncc1)N1CCN(C2C3CC4CC(C3)CC2C4)CC1 (configuration not stated) | 0.2 | 75.6* | 11.4 | 1.1 | -3.0 | -2.6
CCCCOc1ccc(CN2CCN(CCO)CC2)cc1 | -0.2 | 4.2 | -9.1 | -1.1 | . | .
CCC(CC)N1CCN(Cc2cc(OC)c(OC)c(OC)c2)CC1 | -0.2 | 57.1* | 0.1 | 0.9 | 2.1 | 4.3
Cc1nc2ccc(P(=O)(O)O)cc2s1 | -0.3 | 55.1* | 6.4 | 2.7 | 11.9 | 40.1*
c1ccc(COc2ccc(CC3CC4CCN3CC4)cc2)cc1 (configuration not stated) | -0.1 | -2.1 | -7.1 | -3.2 | . | .
COc1ccc(CN2CCN(Cc3ccccc3Cl)CC2)cc1 | -0.1 | 80.8* | 3.2 | -0.5 | 0.2 | 8.6
COc1cc(CN2CCN(c3ccccc3)CC2)cc(OC)c1O | 0.2 | 35.6 | 2.2 | -1.2 | . | .
Cc1ccc(-n2c(/C=C/c3cc4c(cc3Br)OCO4)nc3ccccc3c2=O)cc1 | 0.0 | 16.7 | 10.5 | -1.4 | . | .
CN1CCN(Cc2ccccc2Cl)CC1 | -0.2 | 64.1* | 14.5 | -0.1 | 2.7 | 7.0
Cc1ccc(CN2CCN(Cc3ccccc3Cl)CC2)cc1 | 0.0 | 58.6* | -7.9 | 0.7 | -2.9 | 0.6
CCOC(=O)C1C2NC(=S)N(c3ccccc3C)C1(C)Oc1c(OCC)cccc12 (configuration not stated) | -0.5 | 60.2* | 7.6 | -1.6 | 33.5* | 36.0*
Cc1nn(CC(=O)N2CCC3(CC2)OCCO3)c(=O)c2cc3sccc3n12 | -0.3 | 65.5* | -2.6 | 0.4 | 24.0 | 5.0
c1ccc(-c2ccc(CN3CCOCC3)cc2)cc1 | 0.0 | 32.0 | 3.4 | 0.3 | . | .
CN1C2CCC1CC(OC(=O)CNC1CCCCC1)C2 (configuration not stated) | 0.0 | 55.4* | -5.1 | 2.6 | 7.9 | 14.2
O=c1c2ccccc2nc(/C=C/c2ccccc2Cl)n1-c1ccccc1O | 0.0 | 11.2 | -8.4 | 1.2 | . | .
Clc1cccc(N2CCN(Cc3ccccc3)CC2)c1 | 0.0 | 2.1 | 12.8 | 1.4 | . | .
CCOc1cc(CN2CCN(CC)CC2)ccc1O | 0.0 | 57.1* | 10.6 | -1.5 | 12.0 | -0.7
O=c1c2ccccc2nc(/C=C/c2cccc(F)c2)n1-c1ccc(F)c(Cl)c1 | 0.2 | 8.0 | -1.5 | 1.6 | . | .
O=C(c1cc(-c2ccccc2)on1)N1CCC2(CC1)OCCO2 | 0.1 | 4.2 | -52.1 | -5.1 | . | .
CC(C)N1CCN(Cc2cc(F)ccc2F)CC1CCO (configuration not stated) | -0.1 | -4.6 | 0.0 | 0.1 | . | .
SMILES | FBW7 activator | MITF primary | TEAD-YAP inh | GPR151 activ | MITF inh conf | AS interf ctr
CC/C(=C\c1sc2ccc(OC)cc2[n+]1CC)SC (tested in a mixture with another compound) | 0.0 | 10.4 | 3.9 | -0.5 | . | .
COc1cc(CN2CCN(C(C)C)CC2)cc(OC)c1O | -0.1 | 71.5* | -10.6 | -1.5 | 14.1 | 14.5
Cc1[nH]nc2c1C(c1cccc(OCc3c(Cl)cccc3Cl)c1)C(C#N)=C(N)O2 (configuration not stated) | 0.2 | 7.2 | 5.9 | -0.5 | . | .
CCN1CCN(Cc2c(C)noc2C)CC1 | -0.2 | 83.0* | 1.4 | -0.6 | 13.4 | 15.4
O=C1NC(=O)C(=Cc2cn(-c3ccccc3)nc2-c2cc3ccccc3o2)C(=O)N1 | 0.1 | -13.9 | -66.1 | -0.7 | . | .
COc1cccc(C(c2c(O)[nH]c(=S)[nH]c2=O)N2CCOCC2)c1OC (configuration not stated) | -0.1 | 9.5 | -12.4 | -0.2 | . | .
CCCN=Cc1c(O)[nH]c(=S)[nH]c1=O | 0.0 | 2.9 | -2.4 | 1.3 | . | .
Cc1ccc(C2=NCC(=O)Nc3c2oc2ccccc32)cc1 | -0.1 | 6.9 | 15.1 | 0.1 | . | .
CCC(C)N1CCN(Cc2ccc3c(c2)OCO3)CC1 (configuration not stated) | 0.9 | 71.3* | -1.4 | -1.2 | 0.3 | 0.2
OCCNc1c2c(nc3ccccc13)CCCC2 | 0.1 | 1.1 | -8.9 | 1.1 | . | .
NC12CN3CN(CN(C3)C1)C2 | 0.0 | -6.0 | -0.2 | 0.0 | . | .
COc1ccc(C(=O)Nc2ccc(Cl)cc2C(=O)c2ccccc2)cc1 | 0.3 | 10.7 | -6.5 | -0.8 | . | .

Bioassay records as filed in PubChem BioAssay.
